This note sets out measurements from PubChem BioAssay (NCATS).

Values joined by “and” are separate entries in the source; they are usually repeats but may differ in a detail not shown here. Identical values can stand only once. Records with an inconclusive call do not appear. Where a structure was tested more than once in an assay, its records may differ in their call. Active and inactive are the calls of the source. Unless noted, calls follow the shape of the dose curve; as a rule, active = well fitted curve in either direction with a large enough effect (not every such curve was filed as active); inconclusive = small, poorly fitted or top-dose-only effect, or another doubt; inactive = flat fitted curve, though single readings scatter.

Assay [1] deals with Lysosomal acid glucosylceramidase (Homo sapiens) (UniProt P04062). Briefly: Glucocerebrosidase-p2 (AID 348; in the data active = potency below about 10 µM; also: potency is read from the fitted curve at half-maximal effect). Conditions: purified GBA, blue fluorogenic substrate, 40 min. Put shortly: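 Compounds titrated from 0.6 nM upwards against 0.2 nM enzyme in pH 5.9 citric acid/KH2PO4, taurocholate, tween-20; blue fluorogenic substrate 80 uM, 40 min room temperature, stopped and read Ex 365/Em 440 for AC50.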

Assay [2] has as its target Cytochrome P450 1A2 (Homo sapiens) (UniProt P05177). Briefly: p450-cyp1a2 (AID 410; calls by dose curve; also: potency is read from the fitted curve at half-maximal effect;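 as to activity change, negative = inhibition: -100% = full effect of reference inhibitor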). The note with it: recombinant CYP1A2, luciferin-ME demethylation, luminescence; series mostly up to 57 µM. In a few lines: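 20nM CYP1A2 with 100uM Luciferin-ME (at Km) in 100mM KPO4; compound preincubated 10 min, NADPH regeneration added, 60 min at room temperature. Luciferin quantified by luminescence after detection reagent; normalized to 57 uM furafylline.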

For assay [3], the target named is Glucocorticoid receptor (Homo sapiens) (UniProt P04150). Briefly: GR-GFP Redistribution (AID 450;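 active = compounds whose dose series gives a full or clear partial fitted curve of increased nuclear translocation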; also: potency is read from the fitted curve at half-maximal effect). Conditions: U2OS GR-GFP nuclear translocation, laser cytometry, 2 h.
The target is the same in assay [4]. Briefly: GR-EFC Redistribution (AID 451; calls by dose curve; also: potency is read from the fitted curve at half-maximal effect). Conditions: CHO-K1 GR-EFC translocation, beta-gal luminescence, 2 h. Put shortly: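 CHO-K1 cells stably expressing nuclear-localized β-gal enzyme acceptor and GR fused C-terminally to the enzyme donor fragment; ligand-driven nuclear translocation restores β-gal by complementation. Compounds titrated up to 46 uM final, 2 h at 37 °C; luminescence read.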

Assay [5] deals with Mitogen-activated protein kinase 10 (Mus musculus) (UniProt Q61831). Briefly: JNK3 AlphaScreen Assay (AID 530).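 Also: kinase came from lysate of stimulated human HepG2 cells; signal reports phosphorylation of biotinylated GST-cJun 1-79 at Ser73 with 10 µM ATP; % is scaled to controls: 0 for no effect and ±100 for the full control effect.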 Conditions: JNK3 lysate, c-Jun phosphorylation; series mostly up to 57.1 µM. In a few lines: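 Inhibitors reduce antibody binding to phosphorylated biotin-cJun, lowering AlphaScreen luminescence. Lysates from HepG2 cells pre-activated by IL-1beta plus TNF-alpha supplied JNK3; compounds were titrated.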
(In general: Alpha assays give light when donor and acceptor beads are brought close together.)

Assay [6] has as its target 3',5'-cyclic-AMP phosphodiesterase 4B (Homo sapiens) (UniProt Q07343). Briefly: qHTS Assay for Inhibitors of PDE-IV (AID 607; active = well fitted activation curve with a large enough effect in the main read-out, with a control signal flat, not every such curve was filed as active; also: % of control where 0% means no effect). Conditions: HEK293 ACTOne CNG channel cells, membrane potential fluorescence; series mostly up to 22.9 µM. In a few lines: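 Live HEK293 cells with a modified cyclic nucleotide-gated (CNG) channel report intracellular cAMP via membrane-potential dye fluorescence (ex 535/em 590 nm). Endogenous PDE-IV was targeted. Compounds were tested at up to 22.9 uM final; RO 20-1724 100 uM served as control.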
(Quantitative high-throughput screening tests each substance at several concentrations.)

Assay [7] is described as follows: qHTS Assay for Identification of Small Molecule Agonists for Hypoxia Response Element Signaling Pathway (AID 914; active = well fitted activation curve with a large enough effect in the signal ratio, with a control signal flat, not every such curve was filed as active; the % refers to the signal ratio; also: potency is read from the fitted curve at half-maximal effect; as to activation: % of control where 0% means no effect). The note with it: ME-180 HRE-bla reporter, beta-lactamase ratio, CoCl2, 17 h; activation: stronger effect = higher value. In a few lines:
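Read-out: CCF4 FRET ratio of 460nm to 530nm emission (excitation 405nm) after 2.5 hours at room temperature, taken from HRE-bla ME-180 cells that had been exposed to compound and EC50 CoCl2 for 17 hours.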

Assay [8] is described as follows: qHTS Assay for Lipid Storage Modulators (AID 1519; calls by dose curve). The note with it: Drosophila S3 cells, BODIPY lipid droplet/cell ratio, laser cytometry, cells loaded with oleic acid. In a few lines:
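Cells seeded at 5,000 per well were treated with compounds over a concentration series and loaded with oleic acid (400 uM, as added). Lipid droplet fluorescence (488 nm excitation, 500-530 nm channel) was read by laser-scanning cytometry and normalized to 20 uM Triacsin C.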

Assay [9] is described as follows: AP1 Signaling Pathway (AID 357). Also: % is scaled to controls: 0 for no effect and ±100 for the full control effect. The note with it: ME-180 AP-1-bla reporter, EGF-induced, beta-lactamase ratio, 5 h. In a few lines: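 ME-180 cells with beta-lactamase reporter under AP-1 response element, stimulated with EC50 EGF; compounds tested in titration series, 5 h at 37 °C. CCF4 substrate added 2.5 h at room temperature; 460/530 nm emission ratio gave %activity and AC50.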

The nature of assay [10]: NFAT Signaling Pathway (AID 444).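 Also: carbachol stimulus at about its EC50 of 1 µM final; % is scaled to controls: 0 for no effect and ±100 for the full control effect.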 The note with it: Jurkat NFAT-bla M1, carbachol, beta-lactamase ratio, 5 h. Put shortly:
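Jurkat cells carrying an NFAT-driven β-lactamase reporter and co-transfected muscarinic M1 receptor were treated with compound plus carbachol (1 uM final, an EC50 level) for 5 h at 37 °C. CCF4 loading followed for 1 h at RT; 460/530 nm ratio gave %activity.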

Assay [11] in a line: Stat Signaling Pathway (AID 446).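 Also: ME-180 cervical cancer cells given 40 pM IL-6 alongside compound; SIE-controlled beta-lactamase reporter measured as 460/530 nm FRET emission ratio; % is scaled to controls: 0 for no effect and ±100 for the full control effect.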 The note with it: ME-180 (cervical carcinoma) SIE beta-lactamase reporter, IL-6 stimulated, 5 h. In a few lines: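 IL-6/STAT signaling read in ME-180 cells via an SIE beta-lactamase reporter. Stimulus was 40 pM IL-6 (its AC50) for 5 hrs, so both activation and inhibition register.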
The target in assay [12] is Cytochrome P450 3A4 (Homo sapiens) (UniProt P08684). Briefly: qHTS Assay for Activators of Cytochrome P450 3A4 (AID 885; active = well fitted curve in the direction sought with a large enough effect; an effect the other way counts as inactive or inconclusive; also: nearly all actives have a fitted effect of over 65% in size). Conditions: recombinant CYP3A4, Luciferin-PPXE luminescence, 60 min; series mostly up to 57.1 µM. In a few lines: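 Quantitative HTS format: compounds preincubated with 20nM human CYP3A4 and Luciferin-PPXE substrate at KM, reaction started by NADPH regeneration, stopped after 60 min, luciferase luminescence read 20 min later.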

Assay [13] deals with Cytochrome P450 2D6 (Homo sapiens) (UniProt P10635). Briefly: qHTS Assay for Inhibitors and Substrates of Cytochrome P450 2D6 (AID 891; active = well fitted curve in the direction sought with a large enough effect; an effect the other way counts as inactive or inconclusive; also: potency is read from the fitted curve at half-maximal effect; nearly all actives have a fitted effect of over 60% in size). Conditions: recombinant CYP2D6, luciferin-ME EGE luminescence; series mostly up to 57.1 µM. In a few lines:
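Human CYP2D6 (5 nM) with 30 uM Luciferin-ME EGE (at Km) in 100 mM KPO4, compound preincubated 10 min, then NADPH regeneration system for 60 min at room temperature. Luciferin read by luminescence; normalized to 1.43 uM quinidine.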

Assay [14] deals with Guanine nucleotide-binding protein G(i) subunit alpha-1 (Homo sapiens) (UniProt P63096). Briefly: qHTS Assay for Inhibitors of RGS12 GoLoco Motif Activity (Green Fluorophore) (AID 879; active = well fitted curve in the direction sought with a large enough effect; an effect the other way counts as inactive or inconclusive;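 also: 0% = labeled peptide with Gαi1 and full inhibition = labeled peptide alone without protein; negative values mean loss of peptide binding seen as reduced polarization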). The note with it: Galphai1/FITC-RGS12 GoLoco peptide, fluorescence polarization; series mostly up to 57.1 µM. Put shortly: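 Fluorescence polarization assay: 50 nM Gαi1 with 10 nM FITC-labeled RGS12 GoLoco peptide in 10 mM Tris pH 7.5, 150 mM NaCl, 0.1 mM GDP, 0.05% NP40, 10 min at room temperature with compound.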

For assay [15], the target named is Cytochrome P450 2C19 (Homo sapiens) (UniProt P33261). Briefly: qHTS Assay for Inhibitors and Substrates of Cytochrome P450 2C19 (AID 899; active = well fitted curve in the direction sought with a large enough effect; an effect the other way counts as inactive or inconclusive; also: % is scaled to controls: 0 for no effect and ±100 for the full control effect; nearly all actives have a fitted effect of over 60% in size). Conditions: recombinant CYP2C19, luciferin-H EGE luminescence; series mostly up to 57.1 µM. In a few lines: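 In 50mM KPO4, the reaction held 5nM enzyme and KM-level (10uM) Luciferin-H EGE; it ran 60 min at 37C after NADPH regeneration and a 10 min compound preincubation. Luminescence values were scaled to 57uM ketoconazole as complete inhibition.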

For assay [16], the target named is Ubiquitin carboxyl-terminal hydrolase 1 (Homo sapiens) (UniProt O94782). Briefly: Inhibitors of USP1/UAF1: Pilot qHTS (AID 504865; active = well fitted curve in the direction sought with a large enough effect; an effect the other way counts as inactive or inconclusive;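 also: rhodamine fluorescence freed from ubiquitin-rhodamine substrate followed over time; top concentration of the series differs between compounds; % is scaled to controls: 0 for no effect and ±100 for the full control effect; nearly all actives have a fitted effect of over 35% in size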). The note with it: purified USP1/UAF1, Ub-rhodamine cleavage fluorescence; series mostly up to 54.9 µM. Put shortly:
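In 50mM HEPES pH 7.8 containing 0.5mM EDTA, 1mM TCEP, 0.1 mg/ml BSA and 0.01% Tween-20, 1nM USP1/UAF1 is exposed to compound for 15 min, then Ub-Rho (150nM final) is added and fluorescence is read over time.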

Assay [17] can be described thus: qHTS profiling for inhibitors of Plasmodium falciparum proliferation (AID 504749; active = well fitted curve in the direction sought with a large enough effect; an effect the other way counts as inactive or inconclusive;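 also: 0% = DMSO vehicle and full inhibition = artemisinin control; nearly all actives have a fitted effect of over 60% in size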). Conditions: P. falciparum in erythrocytes, SYBR Green DNA, 72 h, at 28.7 µM (top of the series). Put shortly:
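Parasite proliferation within erythrocytes, 72 h exposure. Endpoint: SYBR Green I fluorescence after overnight lysis at room temperature. Controls: 0.29 uM artemisinin, DMSO.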

Where [18] appears, read: measured here: cell count channel max response.
The mark [19] stands for this setting: measured here: lipid channel max response.
Where [20] appears, read: at 7.69 µM (top of the series) unless noted.

Chain of Cytochrome P450 1A2 (Homo sapiens) (P05177 whole entry, looked up): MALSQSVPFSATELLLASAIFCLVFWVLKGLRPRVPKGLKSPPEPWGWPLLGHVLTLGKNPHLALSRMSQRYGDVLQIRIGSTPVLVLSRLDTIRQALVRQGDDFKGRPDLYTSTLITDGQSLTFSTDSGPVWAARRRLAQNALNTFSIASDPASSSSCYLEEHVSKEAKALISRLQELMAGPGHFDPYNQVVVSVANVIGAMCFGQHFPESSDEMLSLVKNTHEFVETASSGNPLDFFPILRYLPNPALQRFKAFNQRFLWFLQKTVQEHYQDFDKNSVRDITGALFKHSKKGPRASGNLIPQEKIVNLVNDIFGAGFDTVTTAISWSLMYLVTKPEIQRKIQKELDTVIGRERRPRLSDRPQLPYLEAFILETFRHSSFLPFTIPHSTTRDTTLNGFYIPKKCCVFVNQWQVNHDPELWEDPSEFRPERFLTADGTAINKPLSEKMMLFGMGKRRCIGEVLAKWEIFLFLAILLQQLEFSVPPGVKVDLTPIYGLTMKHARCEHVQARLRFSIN
Chain of Glucocorticoid receptor (Homo sapiens) (P04150 whole entry, looked up, the tested form may be a part): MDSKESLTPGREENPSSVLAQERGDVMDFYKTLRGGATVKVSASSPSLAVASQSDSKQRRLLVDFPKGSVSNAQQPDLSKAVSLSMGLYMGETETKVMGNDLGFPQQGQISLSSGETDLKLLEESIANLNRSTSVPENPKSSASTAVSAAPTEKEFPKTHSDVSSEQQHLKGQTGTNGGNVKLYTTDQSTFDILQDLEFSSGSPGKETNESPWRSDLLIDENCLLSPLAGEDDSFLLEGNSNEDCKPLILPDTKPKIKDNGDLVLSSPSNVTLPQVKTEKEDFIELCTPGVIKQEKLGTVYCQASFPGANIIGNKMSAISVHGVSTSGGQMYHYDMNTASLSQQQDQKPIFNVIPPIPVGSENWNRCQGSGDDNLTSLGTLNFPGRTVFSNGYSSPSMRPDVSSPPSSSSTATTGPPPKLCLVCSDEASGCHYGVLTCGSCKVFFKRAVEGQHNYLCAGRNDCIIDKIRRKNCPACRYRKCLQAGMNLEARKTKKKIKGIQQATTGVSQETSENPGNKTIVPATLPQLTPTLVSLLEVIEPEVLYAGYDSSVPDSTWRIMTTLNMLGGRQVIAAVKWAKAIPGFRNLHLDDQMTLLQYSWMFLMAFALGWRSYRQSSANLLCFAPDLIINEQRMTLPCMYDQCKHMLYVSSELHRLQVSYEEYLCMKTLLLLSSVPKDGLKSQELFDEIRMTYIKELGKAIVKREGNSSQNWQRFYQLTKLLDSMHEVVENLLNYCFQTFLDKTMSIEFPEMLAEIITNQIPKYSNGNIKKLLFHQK
Chain of 3',5'-cyclic-AMP phosphodiesterase 4B (Homo sapiens) (Q07343 whole entry, looked up): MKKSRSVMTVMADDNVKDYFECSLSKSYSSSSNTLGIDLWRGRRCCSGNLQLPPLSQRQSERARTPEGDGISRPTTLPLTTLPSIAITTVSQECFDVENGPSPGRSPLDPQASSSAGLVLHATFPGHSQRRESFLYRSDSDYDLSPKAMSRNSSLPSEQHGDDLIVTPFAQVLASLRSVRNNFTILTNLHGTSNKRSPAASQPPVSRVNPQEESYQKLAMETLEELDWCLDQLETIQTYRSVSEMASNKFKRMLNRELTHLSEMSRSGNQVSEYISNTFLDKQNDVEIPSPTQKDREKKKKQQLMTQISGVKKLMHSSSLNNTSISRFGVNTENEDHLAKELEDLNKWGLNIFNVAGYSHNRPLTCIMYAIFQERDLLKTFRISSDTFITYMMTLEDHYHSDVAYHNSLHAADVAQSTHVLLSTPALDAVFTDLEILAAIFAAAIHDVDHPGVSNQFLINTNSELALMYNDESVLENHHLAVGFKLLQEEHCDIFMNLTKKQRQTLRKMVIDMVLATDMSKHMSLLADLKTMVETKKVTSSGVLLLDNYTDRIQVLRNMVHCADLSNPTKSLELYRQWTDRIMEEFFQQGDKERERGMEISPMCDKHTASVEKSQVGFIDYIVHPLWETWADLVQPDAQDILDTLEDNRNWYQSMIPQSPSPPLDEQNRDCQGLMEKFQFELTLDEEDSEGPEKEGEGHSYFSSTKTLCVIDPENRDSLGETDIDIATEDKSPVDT
Chain of Lysosomal acid glucosylceramidase (Homo sapiens) (P04062 whole entry, looked up): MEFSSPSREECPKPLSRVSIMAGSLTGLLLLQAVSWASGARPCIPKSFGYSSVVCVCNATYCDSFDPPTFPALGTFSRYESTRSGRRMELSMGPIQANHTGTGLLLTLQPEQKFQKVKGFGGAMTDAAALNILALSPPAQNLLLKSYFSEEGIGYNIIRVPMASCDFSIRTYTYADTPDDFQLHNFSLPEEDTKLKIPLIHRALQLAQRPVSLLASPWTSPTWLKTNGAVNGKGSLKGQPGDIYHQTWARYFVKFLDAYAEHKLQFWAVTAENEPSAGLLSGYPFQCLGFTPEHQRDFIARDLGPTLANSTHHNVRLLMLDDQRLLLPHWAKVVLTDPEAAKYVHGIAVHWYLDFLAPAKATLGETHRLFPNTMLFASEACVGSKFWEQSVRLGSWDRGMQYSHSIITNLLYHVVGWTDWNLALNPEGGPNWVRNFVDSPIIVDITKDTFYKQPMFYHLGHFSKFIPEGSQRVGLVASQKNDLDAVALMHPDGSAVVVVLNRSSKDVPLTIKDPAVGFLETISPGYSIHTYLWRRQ
Chain of Ubiquitin carboxyl-terminal hydrolase 1 (Homo sapiens) (O94782 whole entry, looked up): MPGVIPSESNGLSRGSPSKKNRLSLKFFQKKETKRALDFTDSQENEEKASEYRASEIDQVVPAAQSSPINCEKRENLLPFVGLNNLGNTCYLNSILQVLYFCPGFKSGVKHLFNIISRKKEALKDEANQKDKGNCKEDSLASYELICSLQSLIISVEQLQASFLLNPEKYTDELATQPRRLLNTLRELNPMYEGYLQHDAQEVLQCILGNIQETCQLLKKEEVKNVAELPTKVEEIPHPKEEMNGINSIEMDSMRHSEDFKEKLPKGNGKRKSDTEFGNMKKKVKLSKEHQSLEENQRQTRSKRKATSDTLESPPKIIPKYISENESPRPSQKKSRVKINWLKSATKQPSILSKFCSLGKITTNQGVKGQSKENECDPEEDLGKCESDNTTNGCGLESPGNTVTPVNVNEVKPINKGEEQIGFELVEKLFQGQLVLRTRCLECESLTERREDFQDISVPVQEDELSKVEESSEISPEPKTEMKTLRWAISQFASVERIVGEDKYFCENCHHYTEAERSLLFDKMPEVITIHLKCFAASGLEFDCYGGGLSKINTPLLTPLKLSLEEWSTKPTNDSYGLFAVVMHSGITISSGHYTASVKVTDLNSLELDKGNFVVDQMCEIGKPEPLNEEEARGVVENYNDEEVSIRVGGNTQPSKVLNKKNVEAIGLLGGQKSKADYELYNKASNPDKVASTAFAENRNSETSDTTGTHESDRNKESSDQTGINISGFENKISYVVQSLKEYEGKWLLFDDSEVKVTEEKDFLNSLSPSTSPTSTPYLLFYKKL
Chain of Guanine nucleotide-binding protein G(i) subunit alpha-1 (Homo sapiens) (P63096 whole entry, looked up): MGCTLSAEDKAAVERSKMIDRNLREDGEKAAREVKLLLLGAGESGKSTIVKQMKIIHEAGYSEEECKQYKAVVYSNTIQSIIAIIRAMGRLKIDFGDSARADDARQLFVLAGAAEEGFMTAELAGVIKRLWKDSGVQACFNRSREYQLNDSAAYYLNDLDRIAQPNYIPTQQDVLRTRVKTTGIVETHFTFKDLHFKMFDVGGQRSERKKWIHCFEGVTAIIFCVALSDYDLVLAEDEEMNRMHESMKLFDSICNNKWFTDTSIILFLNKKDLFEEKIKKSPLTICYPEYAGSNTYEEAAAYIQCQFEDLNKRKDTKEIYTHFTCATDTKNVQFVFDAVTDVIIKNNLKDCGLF
Chain of Cytochrome P450 2C19 (Homo sapiens) (P33261 whole entry, looked up): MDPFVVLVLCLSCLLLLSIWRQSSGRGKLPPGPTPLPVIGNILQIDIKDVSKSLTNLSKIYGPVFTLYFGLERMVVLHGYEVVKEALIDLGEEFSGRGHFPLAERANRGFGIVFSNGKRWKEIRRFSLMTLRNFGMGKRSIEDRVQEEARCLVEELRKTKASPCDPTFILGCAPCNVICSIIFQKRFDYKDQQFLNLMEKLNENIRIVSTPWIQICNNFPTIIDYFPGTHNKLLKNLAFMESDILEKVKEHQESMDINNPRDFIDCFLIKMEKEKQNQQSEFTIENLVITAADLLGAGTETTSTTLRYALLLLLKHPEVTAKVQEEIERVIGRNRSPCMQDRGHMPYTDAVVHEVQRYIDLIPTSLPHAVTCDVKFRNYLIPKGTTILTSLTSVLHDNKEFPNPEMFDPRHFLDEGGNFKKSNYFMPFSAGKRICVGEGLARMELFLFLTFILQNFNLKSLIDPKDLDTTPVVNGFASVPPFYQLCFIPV
Chain of Cytochrome P450 3A4 (Homo sapiens) (P08684 whole entry, looked up): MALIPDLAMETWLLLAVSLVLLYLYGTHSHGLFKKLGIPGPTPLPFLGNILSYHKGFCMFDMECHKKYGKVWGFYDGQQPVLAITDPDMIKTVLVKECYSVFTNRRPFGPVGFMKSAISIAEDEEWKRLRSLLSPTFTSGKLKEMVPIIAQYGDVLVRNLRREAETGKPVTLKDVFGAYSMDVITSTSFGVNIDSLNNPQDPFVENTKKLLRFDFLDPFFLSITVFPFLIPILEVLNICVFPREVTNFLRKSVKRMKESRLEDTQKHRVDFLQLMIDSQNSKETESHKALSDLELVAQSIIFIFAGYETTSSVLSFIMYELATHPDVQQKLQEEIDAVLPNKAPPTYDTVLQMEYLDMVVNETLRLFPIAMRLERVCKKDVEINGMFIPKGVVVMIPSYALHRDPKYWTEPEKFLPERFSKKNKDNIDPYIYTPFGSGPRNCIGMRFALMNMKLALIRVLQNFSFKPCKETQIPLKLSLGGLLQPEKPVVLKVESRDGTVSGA

As for `Cn1c(=O)c(-c2ccccc2)nc2cnc(N3CCNCC3)nc21`, the Potency in assay [1] was > 11.4 µM (inactive); in assay [2], 12.6 µM (active); in [3], > 9.22 µM (inactive); in assay [4] it was > 46 µM (inactive); in [7], 3.16 µM (active). Moreover, the Potency result in assay [5] and in [6] was “inactive” each time. Further, the activity change, negative = inhibition in assay [8] (at 57.5 µM (top of the series)) was 5.44% (inactive). Further, the max response was 18.4% in assay [8] (setting [18]) and 28.4% in [8] (setting [19]).

Take `COc1ccccc1CN1CC[C@@]2(CCCN(C(=O)c3ccco3)C2)C1`: the Potency in assay [1] was > 11.4 µM (inactive); in assay [4], > 46 µM (inactive); in assay [13], 0.501 µM (active). For the same compound, the activity change, negative = inhibition was -2.43% (inactive) in assay [9] (setting [20]), -21.8% (inactive) in [10] (setting [20]) and 1.52% (inactive) in [8] (at 57.5 µM (top of the series)). Also, the activity, negative = inhibition in assay [11] (setting [20]) was -8.66% (inactive). Further, the Potency entry in assay [5] and in assay [12] was “inactive” throughout. In addition, the activation in assay [7] is 6.4% (inactive). In addition, the results for the max response in assay [8] (setting [18]) and in [8] (setting [19]) were 4.46% and 8.6%, respectively.

As to `CO/N=C(\C(=O)N[C@@H]1C(=O)N2C(C(=O)O)=C(COC(C)=O)CS[C@@H]12)c1csc(N)n1`, the activity change, negative = inhibition in [9] (at 17.2 µM (top of the series)) was -5.85% (inactive); in assay [9] (at 38 µM (top of the series)), -1.56% (inactive); in [10] (at 17.2 µM (top of the series)), -7.64% (inactive); in assay [10] (at 38 µM (top of the series)), 3.41% (inactive); in assay [8] (at 25.7 µM (top of the series)), -0.702% (inactive). In addition, the Potency entry is “inactive and 12.6 µM (active)” in assay [2]; > 46 µM (inactive) and > 20.6 µM (inactive) in assay [3]; > 46 µM (inactive) and > 20.6 µM (inactive) in assay [4]. The activity, negative = inhibition in assay [11] (at 17.2 µM (top of the series)) was 3.57% (inactive); in assay [11] (at 38 µM (top of the series)), -20.5% (inactive); in assay [17] (parasite line A) it was 7.66% (inactive); in assay [17] (parasite line B) it was -2.07% (inactive). The Potency entry in assay [5], in assay [6], in assay [14], in assay [15] and in assay [16] was “inactive” throughout. The results for the max response in [8] (setting [18]) and in assay [8] (setting [19]) were -14.1% and -14.6%, respectively.
